Shown are actives, neighbours in structure and some others; about 3.4% of the full set was active somewhere.
ADAM10 inh – inhibits human ADAM10 | O14672 | recombinant ADAM10, EDANS/DABCYL FRET peptide cleavage, 3 h | inhibition, % at 7 µM | hit rate 0.62% among 370,000;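 active means inhibition above a per-campaign cutoff equal to the mean of compounds falling between control-based bounds plus 3 SD, cut at about 20% in these data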;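 further: 0% = DMSO wells while the 100% control is not disclosed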
HGIII-sPLA2 inh – Blocks human group III sPLA2 activity. Q9NZ20. hit rate 0.56% among 370,000. QFRET BODIPY PC-A2 liposome hydrolysis, fluorescence. inhibition, % at 12.2 µM;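 active means inhibition above mean plus 3 SD of compounds lying within the high and low control bounds, cut at about 19% in these data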;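 further: 0% = median of test compound wells and 100% = no enzyme DMSO wells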
PLC-beta3 inh – blocks human PLC-beta3 enzyme activity; Purified PLC-beta3, fluorogenic substrate, fluorescence; inhibition, % at 12.2 µM; hit rate 0.18% among 370,000; in the data active means inhibition above about 11%;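 further: 0% = median of compound wells on plate and 100% = full blocker control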
ADAM17 inh – inhibits human ADAM17. hit rate 0.83% among 370,000. AID 720648. inhibition, % at 6.95 µM. P78536. recombinant ADAM17, EDANS/DABCYL FRET peptide cleavage;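 active means inhibition above the mean of compounds lying between control limits plus 3 SD, set per campaign, cut at about 8.5% in these data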;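 further: 0% = DMSO-only wells as the low control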
PLCg1 inh – blocks human PLC-gamma1 enzyme activity; P19174; purified PLC-gamma1, fluorogenic substrate, fluorescence; inhibition, % at 12.2 µM; hit rate 0.84% among 370,000; in the data active means inhibition above about 9.5%
KLK7 zymogen act – activates the human kallikrein-7 zymogen. P49862. purified proKLK7, EDANS-DABCYL substrate fluorescence; 100% is mature enzyme control, 0% vehicle. activation, % at 7 µM. hit rate 0.9% among 370,000;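 active means activation above the mean of all tested compounds plus 3 SD, computed per campaign excluding outliers beyond control limits, cut at about 13% in these data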
ADAM10 ctr – counter-screen for ADAM17 exosite inhibitors: inhibitors of human ADAM10 | inhibition, % at 6.95 µM | shares compounds with ADAM17 inh | hit rate 47% among 2,900 | recombinant ADAM10, EDANS/DABCYL FRET peptide cleavage, 3 h;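 active means mean inhibition over the triplicate runs exceeds the activity threshold set in the earlier primary screen, cut at about 20% in these data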;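 further: 0% = DMSO wells and 100% = marimastat wells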
ADAM17 confirm – human ADAM17 inhibition, confirmation | shares compounds with ADAM17 inh | recombinant ADAM17, EDANS/DABCYL QFRET peptide cleavage | inhibition, % at 6.95 µM | hit rate 65% among 2,900 | AID 743257;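 active means mean inhibition across replicates above the hit cutoff set in the primary screen, cut at about 8.5% in these data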;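 further: 0% = DMSO wells and 100% = marimastat wells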
* hit, by the source's call.

How did COc1ccccc1N1CCN(c2nc(N)c(C#N)c(CC#N)c2C#N)CC1 do in these assays?
ADAM10 inh: 12; HGIII-sPLA2 inh: -19; PLC-beta3 inh: -50; ADAM17 inh: 20*; PLCg1 inh: -38; KLK7 zymogen act: -1; ADAM10 ctr: 10; ADAM17 confirm: 11*

How did O=C(Nc1ccc2c(c1)OCO2)OC1CC2CC1[C@H]1CCCCN1[C@H]2Cc1ccccc1 (stereo partly specified) do in these assays?
ADAM10 inh: -2; HGIII-sPLA2 inh: -5; PLC-beta3 inh: -1; ADAM17 inh: -2; PLCg1 inh: 0; KLK7 zymogen act: 0

What do the screens show for `COc1ccc(-n2c(C)cc(-c3csc(NC(=O)c4ccc(S(=O)(=O)N(C)C)cc4)n3)c2C)cc1`?
ADAM10 inh: 0; HGIII-sPLA2 inh: -11; PLC-beta3 inh: -6; ADAM17 inh: 1; PLCg1 inh: -6; KLK7 zymogen act: -1

How did N#Cc1ccsc1NC(=O)CCN1CCN(C(c2ccccc2)c2ccccc2)CC1 do in these assays?
ADAM10 inh: 13; HGIII-sPLA2 inh: -7; PLC-beta3 inh: -5; ADAM17 inh: 5; PLCg1 inh: 5; KLK7 zymogen act: 0

How did CCC(C)(C)C(=O)N1CCc2cc(S(=O)(=O)N(C)Cc3ccco3)ccc21 do in these assays?
ADAM10 inh: -1; HGIII-sPLA2 inh: -8; PLC-beta3 inh: -3; ADAM17 inh: 0; PLCg1 inh: -2; KLK7 zymogen act: -1

How did Cc1ccc(C2=NS(=O)(=O)N(C)C(C(=O)Nc3ccc4c(c3)OCO4)=C2)cc1 do in these assays?
ADAM10 inh: 11; HGIII-sPLA2 inh: -24; PLC-beta3 inh: 0; ADAM17 inh: 13*; PLCg1 inh: 4; KLK7 zymogen act: 1; ADAM10 ctr: 20; ADAM17 confirm: 14*

Results for Nc1[nH]c(C(=O)c2ccccc2)c(-c2cc(F)ccc2Br)c1C(=O)NCCc1c[nH]c2ccccc12 ?
ADAM10 inh: 13; HGIII-sPLA2 inh: -46; PLC-beta3 inh: -20; ADAM17 inh: 10*; PLCg1 inh: -15; KLK7 zymogen act: 0; ADAM10 ctr: 26*; ADAM17 confirm: 16*

What do the screens show for `Cc1ccc2nc(-c3ccc4c(c3)OCCO4)cc(C(=O)O)c2c1`?
ADAM10 inh: -20; HGIII-sPLA2 inh: 2; PLC-beta3 inh: -122; ADAM17 inh: -1; PLCg1 inh: -88; KLK7 zymogen act: 0

What do the screens show for `CCCCN(C(=O)c1ccc2c(c1)OCCO2)c1c(N)n(CC(C)C)c(=O)[nH]c1=O`?
ADAM10 inh: -5; HGIII-sPLA2 inh: 9; PLC-beta3 inh: 1; ADAM17 inh: -1; PLCg1 inh: -3; KLK7 zymogen act: 0

What do the screens show for `COC(=O)c1ccccc1NC(=O)CSc1nc(Nc2ccccc2)nc(N2CCOCC2)n1`?
ADAM10 inh: 18; HGIII-sPLA2 inh: -15; PLC-beta3 inh: -5; ADAM17 inh: 8.7*; PLCg1 inh: 1; KLK7 zymogen act: 0; ADAM10 ctr: 16; ADAM17 confirm: 9.1*

Results for COc1ccc(S[C@]2(C(=O)N3CCN(c4ncccn4)CC3)CC(=O)N(C(=O)CCc3ccccc3)[C@@H]2c2ccc(OC)cc2)cc1 ?
ADAM10 inh: -4; HGIII-sPLA2 inh: 1; PLC-beta3 inh: 0; ADAM17 inh: 0; PLCg1 inh: 1; KLK7 zymogen act: 0

What do the screens show for `O=C(OC(C(=O)Nc1cc(Cl)cc(Cl)c1)c1ccccc1)C1=COCCO1` (stereo unspecified)?
ADAM10 inh: 14; HGIII-sPLA2 inh: -44; PLC-beta3 inh: 1; ADAM17 inh: 9.8*; PLCg1 inh: 2; KLK7 zymogen act: 0; ADAM10 ctr: 31*; ADAM17 confirm: 15*

How did COC(=O)c1cc2c(c3c4cc(OC)ccc4n(S(=O)(=O)c4cccc(C)c4)c13)C(=O)N(Cc1ccccc1OC)C2 do in these assays?
ADAM10 inh: -7; HGIII-sPLA2 inh: 0; PLC-beta3 inh: -27; ADAM17 inh: -1; PLCg1 inh: -20; KLK7 zymogen act: -2

Results for O=C(NCc1cccs1)c1cc(-c2ccccc2)nn1CC1CC(c2cccc([N+](=O)[O-])c2)=NO1 (stereo unspecified) ?
ADAM10 inh: 16; HGIII-sPLA2 inh: -1; PLC-beta3 inh: 1; ADAM17 inh: 11*; PLCg1 inh: 3; KLK7 zymogen act: 0; ADAM10 ctr: 27*; ADAM17 confirm: 13*

How did CCCc1c(-c2ccc(F)cc2F)ncn1Cc1cccc(-c2ccccc2)c1 do in these assays?
ADAM10 inh: 14; HGIII-sPLA2 inh: -13; PLC-beta3 inh: 8; ADAM17 inh: 16*; PLCg1 inh: 8; KLK7 zymogen act: 0; ADAM10 ctr: 2; ADAM17 confirm: 6

How did CC(C)C[C@H](NC(=O)CCCn1nnc2ccccc2c1=O)C(=O)O do in these assays?
ADAM10 inh: -1; HGIII-sPLA2 inh: 2; PLC-beta3 inh: -6; ADAM17 inh: -1; PLCg1 inh: 0; KLK7 zymogen act: -1

Results for COc1ccc(N2CCC(CNC(=O)Nc3ccccc3)C2)cc1 (stereo unspecified) ?
ADAM10 inh: 9; HGIII-sPLA2 inh: 7; PLC-beta3 inh: -3; ADAM17 inh: 14*; PLCg1 inh: 6; KLK7 zymogen act: -1; ADAM10 ctr: 3; ADAM17 confirm: 8

What do the screens show for `COc1ccc(NS(=O)(=O)c2cc(OC)ccc2NC(=O)c2cc(C)oc2C)cc1`?
ADAM10 inh: 15; HGIII-sPLA2 inh: -19; PLC-beta3 inh: 5; ADAM17 inh: 8.8*; PLCg1 inh: 5; KLK7 zymogen act: 0; ADAM10 ctr: 3; ADAM17 confirm: 6

How did S=c1[nH]nc(COc2ccc(Cl)cc2)n1C1CCCCC1 do in these assays?
ADAM10 inh: 6; HGIII-sPLA2 inh: 11; PLC-beta3 inh: -6; ADAM17 inh: 11*; PLCg1 inh: 0; KLK7 zymogen act: 0; ADAM10 ctr: 12; ADAM17 confirm: 4

How did O=C(O)CC(Sc1ccc(Cl)cc1)C(=O)Nc1ccccc1 (stereo unspecified) do in these assays?
ADAM10 inh: 1; HGIII-sPLA2 inh: -3; PLC-beta3 inh: -4; ADAM17 inh: -2; PLCg1 inh: -2; KLK7 zymogen act: 1

How did Cc1c(C(=O)NC(=S)Nc2ccc(NC(=O)c3cccs3)cc2)cccc1[N+](=O)[O-] do in these assays?
ADAM10 inh: 18; HGIII-sPLA2 inh: -15; PLC-beta3 inh: 7; ADAM17 inh: 12*; PLCg1 inh: 8; KLK7 zymogen act: 0; ADAM10 ctr: 29*; ADAM17 confirm: 20*

How did Fc1ccccc1C1c2cccn2CCN1C(=S)Nc1ccc(Br)cc1 (stereo unspecified) do in these assays?
ADAM10 inh: -5; HGIII-sPLA2 inh: -2; PLC-beta3 inh: -17; ADAM17 inh: -7; PLCg1 inh: -7; KLK7 zymogen act: 1

Results for COC1OC(COCc2ccccc2)C2OC(C)(C)OC2C1O (stereo unspecified) ?
ADAM10 inh: -17; HGIII-sPLA2 inh: 8; PLC-beta3 inh: 1; ADAM17 inh: -5; PLCg1 inh: -2; KLK7 zymogen act: 0

Assay outcomes (PubChem)
